Reference: PubChem BioAssay (Tox21)
Records with an inconclusive call do not appear. Unmarked numbers belong to inactive results. Calls of active or inactive are those of the source. The call rests on the fitted dose curve; in most records, active means well fitted activation curve with a large enough effect in the repeat runs; inconclusive means weak or mixed curves; inactive means flat fitted curve, though single readings scatter.

Assay: Caspase-3/7 induction in HepG2 cells by small molecules, qHTS assay (AID 1346978); further: nearly all actives have a fitted effect of over 15% in size
Conditions: HepG2 caspase-3/7 activation, Caspase-Glo luminescence, 17 h; series mostly up to 92.4 µM; caspase activation: at the top concentration
Excerpt: National Center for Advancing Translational Sciences [NCATS] NIH Chemical Genomics Center [NCGC] U.S. Environmental Protection Agency [EPA] National Institutes of Environmental Health Sciences [NIEHS] National Toxicology Program [NTP] Assay overview: Apoptosis is a process of programmed cell death and plays a central role in the development of multicellular organisms. It is a highly regulated process and induces cell death by activating caspases, which are the members of cysteine aspartic acid-specific protease (caspase) family. Caspases involved in apoptosis are classified by their mechanism of action as initiator caspases (caspase-2, -8, -9 and -10) and executioner caspases (caspase-3, -6, and -7). Inhibition of apoptosis results in number of cancers, autoimmune diseases, inflammatory diseases and viral infection. To identify small molecule compounds that induce apoptosis, a homogeneous, luminescent Caspase-Glo 3/7 assay was used. Wild type HepG2 cells were used to screen Tox21 libraries for identifying caspase-3/7 activity inducers.
Assay Protocol Summary: HepG2 cells were dispensed at 2,000 per well in 5uL of culture medium into white solid bottom 1536-well plates (Corning Life Sciences, Corning, NY) using a Multidrop Combi (Thermo Scientific, Waltham, MA) dispenser. The assay plates were incubated at 37 C and 5% CO2 for 5hr, and then 23nL of compounds dissolved in DMSO and positive control were transferred using a Pintool station (Wako, San Diego, CA). The assay plates were incubated at 37C and 5% CO2 for 17hr. For caspase-3/7 activity read, 4uL of Caspase-Glo 3/7 reagent (Promega Corporation, Madison, WI) was added to each well of the assay plates using Flying Reagent Dispenser (FRD, Aurora Discovery, San Diego, CA) and incubated the assay plates at room temperature for 30min. The luminescence signal was quantified using a ViewLux plate reader (Perkin Elmer, Shelton, CT).
On the % scale 0 is the no-effect control and ±100 the full control effect.

Structure (SMILES)	outcome	caspase activation
O=C1C2CC=CCC2C(=O)N1SC(Cl)(Cl)Cl (stereo not given)	inactive	–
CCOC(=O)Nc1cccc(OC(=O)Nc2ccccc2)c1	–	-14.2%
CC(C)(C)NC[C@H](O)c1ccc(O)cc1Cl	–	0.284% [at 42.5 µM]
CCCN1CCC[C@@H]2Cc3nc(N)ncc3C[C@H]21	–	0.0202% [at 42.5 µM]
CCOc1cc(OP(=S)(OC)OC)nc(CC)n1	–	-0.597%
CC(Cc1ccccc1)NCCn1cnc2c1c(=O)n(C)c(=O)n2C (stereo not given)	–	0.0857%
COc1ccc(CN2CCNCC2)c(OC)c1OC	–	-0.886% [at 42.5 µM]
CCC1(c2ccccc2)CCC(=O)NC1=O (stereo not given)	–	0.0898% [at 42.5 µM]
CCc1cc(OC)c(C[C@H](C)N)cc1OC	–	2.7%
BrCCc1ccccc1	–	1.12%
Clc1cc2c(cc1Cl)Oc1cc(Cl)c(Cl)cc1O2	–	2.22% [at 0.349 µM]
Cn1c(N)nc2c3cccnc3ccc21	–	1.16%
CC#Cc1cc(C)nc(Nc2ccccc2)n1	–	-1.21%
CC(C)(N)Cc1ccccc1Cl	–	1.28% [at 42.5 µM]
CC(C)(O)C(Cl)(Cl)Cl	–	0.905% [at 42.5 µM]
C=CCCC#N	–	-0.973%
O=S1(=O)OCCO1	–	0.373%
O=P(O)(O)c1ccccc1	–	0.0097%
c1ccc2c(c1)CCNC2	–	-0.916%
COP(=O)(O)OC	–	-0.854%

Structure (SMILES)	outcome	caspase activation
Cl/C=C/CCl	–	0.514%
CN(CCO)CCO	–	-1.09%
Cc1ccc(S(=O)(=O)N[C@@H](CCCCN)C(=O)CCl)cc1	–	-1.1% [at 42.5 µM]
CC(Cl)(Cl)Cl	–	0.0423%
CC1=C2[C@H]3OC(=O)[C@@H](C)[C@@H]3CC[C@@]2(C)C=CC1=O	–	0.704% [at 42.5 µM]
CC(=NC#N)N(C)Cc1ccc(Cl)nc1	–	0.881%
ClCOCCl	–	-0.218%
[O-][Br+2]([O-])O	–	-2.86% [at 42.5 µM]
Clc1ccc(C(Cl)(Cl)Cl)cn1	–	0.203%
COc1ccc2c(C(=O)c3ccc(Cl)cc3)c(C)n(CC(=O)O)c2c1	–	0.143% [at 42.5 µM]
BrCc1ccc(Br)cc1	–	-2.38%
O=[N+]([O-])c1cccc(CCl)c1	–	1.75%
Cc1ccc2cc(C)ccc2c1	–	0.498%
Cc1cccc2sc3nncn3c12	–	-1.71%
CC(O)CCl (stereo not given)	–	1.79%
O=C(O)C(F)(F)C(F)(F)C(F)(F)C(F)(F)C(F)(F)C(F)(F)F	–	0.133%
Cc1ccc2c(c1)C1CN(C)CCC1N2 (stereo not given)	–	-1.19% [at 19 µM]
CCN[C@H](C)Cc1cccc(C(F)(F)F)c1	–	-1.84%
C=CC=O	–	0.604%
CCCC(C)C1(CC)C(=O)N=C(S)NC1=O (stereo not given)	–	1.9% [at 42.5 µM]
